For 52 compounds, INHIBITION results are on record in ChEMBL document CHEMBL4513216, “Probing the Open Global Health Chemical Diversity Library for Multistage-Active Starting Points for Next-Generation Antimalarials” (ACS Infect Dis, 2020).

The campaign covered roughly 68,000 compounds. About 2,700 (4%) showed an effect of 50% or more. Only a selection was taken, and strong results are over-represented in it overall.

For this assay, the system named is Plasmodium berghei. The assay can be described thus: Screen against P. berghei liver stage (PbLuc), transformed with Luciferase, at 2uM. Type of assay: functional, HepG2. Conditions: tested at 2 uM.
Take `O=C(O)c1ccccc1CN1CCCC(Cc2ccn[nH]2)C1` (configuration not stated): the INHIBITION is 28.66%.

For `O=C(NCCC1=CCCCC1)c1ccc(-n2cccc2)nc1`, the INHIBITION was 46.17%.

Take `CCOCCCC(=O)NS(=O)(=O)c1ccc(C)s1`: the INHIBITION turned out to be 23.64%.

`Cc1nn(C)c2cnn(CCCNS(=O)(=O)Cc3ccccc3)c12`: the INHIBITION is -12.73%.

Turning to `Cc1ccc(CN2C[C@@H](N(C)C)[C@H]3OCCC[C@H]32)o1`, the INHIBITION was 39.57%.

For the compound `CS(=O)(=O)CCC(=O)Nc1cc(F)ccc1OCC1CCCO1` (configuration not stated), the INHIBITION was 6.31%.

With `COc1cc(N2CCC3(CCCN(Cc4ccccn4)C3)C2)ncn1` (configuration not stated), the INHIBITION is recorded as -21.32%.

With `O=c1c(=CS(=O)(=O)Nc2ccccc2)[nH]c(=O)n2cccc12`, the INHIBITION came to 53.68%.

For the compound `Cc1nccn1CC1CCCN1S(=O)(=O)Cc1ccon1` (configuration not stated), the INHIBITION is recorded as 60.31%.

With `O=C(NC1CCc2[nH]c(=O)ccc2C1)C1CCOCC1` (configuration not stated), the INHIBITION was found to be 0.79%.

Take `CS(=O)(=O)N1CCO[C@@H]2CCN(C(=O)c3cccs3)CC[C@H]21`: the INHIBITION stood at 51.36%.

For the compound `Cc1ccc(N2CCCC(NCCCS(C)(=O)=O)C2)nn1` (configuration not stated), the INHIBITION is on record as -15.77%.

Regarding `O=C(CC1CCN(c2cccnn2)CC1)Nc1nncs1`, the INHIBITION was -24.13%.

Turning to `O=C(NCc1ccco1)[C@H]1C[C@H]2OCC[C@H]2N(C(=O)c2ccnnc2)C1`, the INHIBITION was -14.65%.

Consider `COc1cccc2c1OCC(CNC(=O)Cc1csc(C(C)=O)c1)C2` (configuration not stated), for which the INHIBITION was 19.13%.

For the compound `Cc1ncoc1C(=O)N1C[C@H]2CCC[C@@]2(COCc2cccnc2)C1`, the INHIBITION is recorded as 30.77%.

As to `CCc1nc(NC2CCCN(C(=O)c3cccs3)C2)c2cnn(C)c2n1` (configuration not stated), the INHIBITION came to -33.35%.

On to `c1coc(CN2CCC(c3ccc4c(c3)OCO4)CC2)c1`, for which the INHIBITION is -8.85%.

As for `Cc1ccc(CN(CCCn2ccnc2)Cc2ccccc2O)s1`, the INHIBITION turned out to be -43.99%.

As for `Cc1ccc(NS(=O)(=O)C=c2[nH]c(=O)n3cccc3c2=O)cc1`, the INHIBITION is -68.56%.

As to `COc1c(CNCCC(=O)NC2CCCC2)c(C(C)C)nn1C`, the INHIBITION was -5.09%.

Take `Cc1cncc(CN2CC[C@@](O)(CNC(=O)c3c[nH]cn3)[C@H](O)C2)c1`: the INHIBITION came out at 19.36%.

Turning to `Cn1ccc(C(=O)NCCOc2ccc3c(c2)OCO3)cc1=O`, the INHIBITION is listed as 25.78%.

As to `O=C(O)c1cc2c(nc1-c1ccncc1)CCN(C1CCOC1)CC2` (configuration not stated), the INHIBITION was -6.71%.

On to `CC(Cn1ccnc1)NC(=O)N1CCN(Cc2cccnc2)CC1` (configuration not stated), for which the INHIBITION was found to be -36.13%.

Turning to `Cc1ccc2c(c1)C(=O)NCC1(CCN(C(=O)c3ccccn3)CC1)O2`, the INHIBITION was 38.12%.

On to `CCCN(C)S(=O)(=O)N1CCCC1c1ccco1` (configuration not stated), for which the INHIBITION is on record as -3.57%.

As for `O=C(NC[C@H]1C[C@@H]2CN(C(=O)c3ccno3)C[C@@H]2O1)C1CCC1`, the INHIBITION was found to be 55.52%.

On to `CC(C)n1cc(C(=O)N2CCC(n3cc(C(C)(C)C)nn3)CC2)cn1`, for which the INHIBITION is 22.39%.

For the compound `c1ccc(Cn2ccnc2CN2CCOC(Cn3cccn3)C2)cc1` (configuration not stated), the INHIBITION is reported as 11.1%.

Turning to `Cc1cc(-c2cnc(C)nc2CN(C)C(=O)c2cc(C3CC3)on2)on1`, the INHIBITION is reported as 51.57%.

On to `CC(=O)N1CCC(NC(=O)c2cc(Cl)ccc2-n2cnnn2)CC1`, for which the INHIBITION was 53.19%.

Turning to `CCN(Cc1ccoc1)C(=O)NC1CCN(C(=O)OC(C)(C)C)C1` (configuration not stated), the INHIBITION amounted to 7.93%.

Consider `Cc1cncc(C2CCCN(C(=O)c3c[nH]c(=O)[nH]c3=O)C2)n1` (configuration not stated), for which the INHIBITION turned out to be 50.72%.

Consider `O=C(Cc1ccon1)NC1CCCN(c2ccccc2F)C1=O` (configuration not stated), for which the INHIBITION is listed as 28.73%.

Take `CN1CCN(c2cnn(CCn3cccn3)c(=O)c2)CC1`: the INHIBITION is recorded as 26.14%.

With `Nc1no[n+]([O-])c1C(=O)NCc1cccnc1`, the INHIBITION is reported as -3.26%.

Regarding `COc1ccccc1OCCN1CCC(N2CCNC2=O)CC1`, the INHIBITION is 3.86%.

In the case of `Cc1noc(C)c1S(=O)(=O)N1CCC(Oc2cccnn2)CC1`, the INHIBITION is recorded as -12.23%.

For `CC(C)CC(O)C1CCN(C(=O)c2ccc(C(C)C)[nH]c2=O)CC1` (configuration not stated), the INHIBITION came to -25.72%.

In the case of `Cc1ccsc1C(=O)NC1CCS(=O)(=O)c2ccccc21` (configuration not stated), the INHIBITION is on record as -15.77%.

Take `Cn1cc(CN2CCc3ncnc(N4CCOCC4)c3CC2)cn1`: the INHIBITION came to -15.83%.

In the case of `CCCc1nccn1-c1ccc(C(O)CN2CCOCC2)cc1` (configuration not stated), the INHIBITION is given as 62%.

Consider `CC(C)c1nc2c(n1C)CCN(CC(=O)Nc1ccc(Cl)cn1)C2`, for which the INHIBITION came to 51.92%.

Regarding `COc1ccc(-n2ccc(CNCc3cccc(OC)c3)n2)cc1`, the INHIBITION is reported as 28.75%.

`Cn1ncc2c1C(COCC1CC1)CN(C(=O)Cc1ccsc1)C2` (configuration not stated): the INHIBITION is given as 22.16%.

With `COCCN1CCC2(COCc3c(C)nc(N(C)C)nc32)C1` (configuration not stated), the INHIBITION came to 54.62%.

Consider `Cc1cnc2c(c1NCc1ccncc1)c(=O)n(C)c(=O)n2C`, for which the INHIBITION is reported as 29.42%.

Consider `Cn1c2ncccc2c(=O)n1CC(=O)NCCC1=CCCCC1`, for which the INHIBITION stood at 54.49%.

Consider `COc1cc(C2(C(=O)N3CCN(CC(C)O)CC3)CC2)ccc1C` (configuration not stated), for which the INHIBITION amounted to -71.2%.

Take `c1ccc(COC[C@H]2CC[C@H]3[C@H](CCN3Cc3ccccn3)O2)nc1`: the INHIBITION was 4.54%.

Regarding `Cc1cccc2c1nc(COCC(=O)O)n2-c1cnc(N)cn1`, the INHIBITION is given as -15.37%.
